Laboratory results from PubChem BioAssay (Tox21).
Inconclusive results are not listed. Calls of active or inactive are those of the source. Unless noted, calls come from the whole dose curve; as a rule, active = well fitted curve in the direction sought with a large enough effect in the repeat runs; inconclusive = weak or mixed curves; inactive = no such curve, though single readings can be large; an effect the other way counts as inactive or inconclusive.

Experiments:
[1] = A CellTox Green Cytotoxicity Assay to monitor cytotoxicity in HepG2 cells - 24 hour (AID 1224878); note: nearly all actives have a fitted effect of over 45% in size
In short: (§1)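 HepG2 cells, 600/well, preincubated 5 h with CellTox Green dye, then exposed to Tox21 compounds in DMSO at 37 C for up to 40 h. Dead-cell DNA fluorescence read at the indicated time point.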

[2] = A CellTox Green Cytotoxicity Assay to monitor cytotoxicity in HepG2 cells - 40 hour (AID 1224879); note: nearly all actives have a fitted effect of over 40% in size; note: potency is the fitted concentration of half-maximal effect
In short: as §1

[3] = qHTS RealTime-Glo MT Cell Viability Assay in HEK293 cells - 0 hour (AID 1224880); note: top concentration of the series differs between compounds; nearly all actives have a fitted effect of over 45% in size
In short: (§2)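 600 cells/well were plated with the nonlytic NanoLuc/prosubstrate reagent, pre-incubated 5 h, then given 23 nL of compound in DMSO. Incubation at 37 C for 40 h, with luminescence from viable-cell-reduced substrate read repeatedly from 0 h.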

[4] = A CellTox Green Cytotoxicity Assay to monitor cytotoxicity in HEK293 cells - 32 hour (AID 1224881); note: nearly all actives have a fitted effect of over 40% in size
In short: (§3)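 HEK293 cells, 600/well, were preincubated 5 hours and then exposed to compounds at 37 C for up to 40 hours. A cell-impermeant cyanine dye staining dead-cell DNA was read by fluorescence at 0, 8, 16, 24, 32 and 40 h time points.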

[5] = A CellTox Green Cytotoxicity Assay to monitor cytotoxicity in HepG2 cells - 0 hour (AID 1224882); note: nearly all actives have a fitted effect of over 35% in size
In short: as §1

[6] = A CellTox Green Cytotoxicity Assay to monitor cytotoxicity in HepG2 cells - 32 hour (AID 1224883); note: nearly all actives have a fitted effect of over 50% in size; note: potency is the fitted concentration of half-maximal effect
In short: as §1

[7] = A CellTox Green Cytotoxicity Assay to monitor cytotoxicity in HEK293 cells - 8 hour (AID 1224884); note: nearly all actives have a fitted effect of over 35% in size
In short: as §3

[8] = qHTS RealTime-Glo MT Cell Viability Assay in HepG2 cells - 16 hour (AID 1224885); note: nearly all actives have a fitted effect of over 50% in size
In short: (§4)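 Real-time, nonlytic viability: 600 HepG2 cells/well mixed with NanoLuc enzyme plus prosubstrate; 5 h settle, compound (DMSO) added by pintool; luminescence monitored over 40 h at 37 C.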

[9] = A CellTox Green Cytotoxicity Assay to monitor cytotoxicity in HEK293 cells - 16 hour (AID 1224888); note: nearly all actives have a fitted effect of over 35% in size
In short: as §3

[10] = qHTS RealTime-Glo MT Cell Viability Assay in HepG2 cells - 0 hour (AID 1224889); note: nearly all actives have a fitted effect of over 50% in size
In short: as §4

[11] = A CellTox Green Cytotoxicity Assay to monitor cytotoxicity in HepG2 cells - 8 hour (AID 1224890); note: nearly all actives have a fitted effect of over 45% in size
In short: as §1

[12] = qHTS assay to identify small molecule antagonists of the androgen receptor (AR) signaling pathway using the MDA cell line in the presence of 0.5 nM R1881 - cell viability counter screen (AID 1259242); note: nearly all actives have a fitted effect of over 45% in size
In short: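 MDA-kb2 cells (MMTV-luciferase, AR/GR responsive) were treated with compounds plus 0.5 nM R1881 (final) for 16 hr at 37C, 0% CO2. Viability was then read in the same wells as live-cell protease fluorescence (CellTiter-Fluor, 30 min).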

[13] = target: Estrogen receptor (Homo sapiens) (UniProt P03372); assay: qHTS assay to identify small molecule antagonists of the estrogen receptor alpha (ER-alpha) signaling pathway using the BG1 cell line in the presence of 0.1 nM 17-beta-estradiol (AID 1259244); note: nearly all actives have a fitted effect of over 50% in size
Estrogen receptor (Homo sapiens), sequence (P03372 whole entry, looked up): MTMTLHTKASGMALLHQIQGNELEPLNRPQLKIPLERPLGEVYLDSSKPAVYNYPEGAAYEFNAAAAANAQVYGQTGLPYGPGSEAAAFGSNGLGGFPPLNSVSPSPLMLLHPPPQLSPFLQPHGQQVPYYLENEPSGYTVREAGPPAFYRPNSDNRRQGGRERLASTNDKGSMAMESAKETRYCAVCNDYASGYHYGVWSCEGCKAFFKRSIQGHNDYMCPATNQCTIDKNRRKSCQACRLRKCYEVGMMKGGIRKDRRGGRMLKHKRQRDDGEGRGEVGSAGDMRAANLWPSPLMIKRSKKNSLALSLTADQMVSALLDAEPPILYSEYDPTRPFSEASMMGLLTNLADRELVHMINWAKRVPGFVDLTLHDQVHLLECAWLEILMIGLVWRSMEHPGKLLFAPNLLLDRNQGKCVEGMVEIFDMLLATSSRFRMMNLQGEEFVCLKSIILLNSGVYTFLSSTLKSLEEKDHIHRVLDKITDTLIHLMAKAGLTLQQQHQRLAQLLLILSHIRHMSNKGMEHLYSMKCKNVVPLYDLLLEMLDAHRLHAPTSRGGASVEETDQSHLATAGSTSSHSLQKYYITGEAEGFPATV
In short: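 VM7Luc4E2 cells (endogenous full-length ER-alpha, 4×ERE-luciferase), kept 5 days in phenol red-free, charcoal-stripped FBS medium; 4,000 cells/well. Compounds added with 0.1 nM (final) 17beta-estradiol, 22 hr at 37C; luminescence read with ONE-Glo after 30 min.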

[14] = qHTS assay to identify small molecule HDAC inhibitors (AID 1259364)
In short: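 Wild-type HCT-116 cells, plated overnight at 37 C, exposed to compounds 2 hr at 37 C; luminogenic HDAC-Glo substrate then added 30 min at room temperature. Luminescence reports relative endogenous class I/II HDAC activity.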

[15] = qHTS assay to identify small molecule HDAC inhibitors - cell viability counter screen (AID 1259365)
In short: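 Measured quantity is CellTiter-Glo luminescence from wild-type HCT-116 cells after compound incubation of 2hr at 37C, 5% CO2; reagent developed 30min at room temperature.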

[16] = qHTS RealTime-Glo MT Cell Viability Assay in HEK293 cells - 24 hour (AID 1224886)
In short: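 Cells + reagent dispensed (600 cells/well, HEK293) → 5 h at 37 C/5% CO2 → 23 nL compound in DMSO pinned → 40 h at 37 C → luminescence read at 0, 8, 16, 24, 32, 40 h.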

[17] = qHTS RealTime-Glo MT Cell Viability Assay in HEK293 cells - 8 hour (AID 1224887)
In short: as §2

[18] = qHTS assay to identify small molecule antagonists of the estrogen receptor alpha (ER-alpha) signaling pathway using the BG1 cell line in the presence of 0.1 nM 17-beta-estradiol - cell viability counter screen (AID 1259241); note: nearly all actives have a fitted effect of over 40% in size
In short: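 In this screen, hormone-deprived VM7Luc4E2 cells were seeded at 4,000 per well, dosed with compound and 0.1 nM estradiol final, and incubated 22 hr at 37C and 5% CO2; fluorogenic live-cell protease signal reported viability.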

[19] = qHTS assay to identify small molecule phospholipidosis (PLD) inducers (AID 1259344; active = well fitted curve in the direction sought with a large enough effect; an effect the other way counts as inactive or inconclusive)
In short: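 HepG2 cells grown on collagen I take up LipidTOX Red while exposed to compound for 24 h; after fixation they are imaged at 20x and pit metrics are extracted.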

[20] = target: Androgen receptor (Homo sapiens) (UniProt P10275); assay: qHTS assay to identify small molecule antagonists of the androgen receptor (AR) signaling pathway using the MDA cell line in the presence of 0.5 nM R1881 (AID 1259243); note: nearly all actives have a fitted effect of over 50% in size
Androgen receptor (Homo sapiens), sequence (P10275 whole entry, looked up): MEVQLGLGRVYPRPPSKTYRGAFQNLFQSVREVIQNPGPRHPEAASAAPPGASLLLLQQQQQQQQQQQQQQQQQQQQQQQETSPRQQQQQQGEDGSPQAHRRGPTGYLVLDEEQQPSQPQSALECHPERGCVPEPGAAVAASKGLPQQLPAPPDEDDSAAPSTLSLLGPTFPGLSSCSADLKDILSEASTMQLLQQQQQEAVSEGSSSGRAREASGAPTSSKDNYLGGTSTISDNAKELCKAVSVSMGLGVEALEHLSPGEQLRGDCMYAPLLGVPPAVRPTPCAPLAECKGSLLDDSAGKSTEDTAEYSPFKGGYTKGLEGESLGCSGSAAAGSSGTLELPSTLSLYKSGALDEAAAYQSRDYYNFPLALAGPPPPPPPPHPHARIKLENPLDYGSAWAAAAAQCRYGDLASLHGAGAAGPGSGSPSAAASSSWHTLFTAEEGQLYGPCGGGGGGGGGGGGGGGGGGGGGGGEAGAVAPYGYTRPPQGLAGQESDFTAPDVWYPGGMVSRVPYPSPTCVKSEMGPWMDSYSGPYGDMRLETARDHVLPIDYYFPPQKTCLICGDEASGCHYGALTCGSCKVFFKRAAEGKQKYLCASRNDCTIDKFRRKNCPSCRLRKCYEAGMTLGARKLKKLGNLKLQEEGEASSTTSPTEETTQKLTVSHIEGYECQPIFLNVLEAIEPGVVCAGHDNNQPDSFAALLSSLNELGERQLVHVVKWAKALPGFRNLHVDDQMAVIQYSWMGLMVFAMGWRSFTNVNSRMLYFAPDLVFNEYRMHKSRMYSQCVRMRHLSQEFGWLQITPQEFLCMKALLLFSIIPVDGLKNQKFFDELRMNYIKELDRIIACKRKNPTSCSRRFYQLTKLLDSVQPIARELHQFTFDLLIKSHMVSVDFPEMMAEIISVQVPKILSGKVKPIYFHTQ
In short: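 MDA-kb2 cells (MMTV-luciferase, responsive to AR and GR) at 3,000/well, rested 5 h at 37C, 0% CO2, then given compounds plus 0.5 nM R1881 (final) for 16 hr. Luciferase read with ONE-Glo after 30 min at room temperature.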
% is set by controls: 0 for no effect and ±100 for the full control effect.

CC(=O)c1ccc2ccc3ccccc3c2c1
inactive: Potency [1] | Potency [2] | Potency [3] | Potency [4] | Potency [5] | Potency [6] | Potency [7] | outcome [8] | Potency [9] | Potency [10] | Potency [11] | outcome [12] | outcome [13] | Potency [14] | outcome [15]

CCCCN=C(N)N=C(N)N
inactive: Potency [1] | Potency [2] | Potency [3] | Potency [4] | Potency [5] | Potency [6] | Potency [7] | outcome [8] | outcome [16] | outcome [17] | Potency [10] | Potency [11] | outcome [18] | outcome [12] | Potency [19] | Potency [14] | outcome [15]

CCCCCCCCCCCCCC(=O)OCC
inactive: Potency [1] | Potency [2] | Potency [3] | Potency [4] | Potency [5] | Potency [6] | Potency [7] | outcome [8] | outcome [16] | outcome [17] | Potency [11] | outcome [18] | outcome [12] | Potency [14] | outcome [15]

COc1cnc(NS(=O)(=O)c2ccc(N)cc2)nc1
inactive: Potency [1] | Potency [2] | Potency [3] | Potency [4] | Potency [5] | Potency [6] | Potency [7] | outcome [8] | outcome [16] | outcome [17] | Potency [10] | Potency [11] | outcome [12] | Potency [19] | Potency [14] | outcome [15]

Cc1nnc(C(=O)NC(C)(C)c2nc(C(=O)NCc3ccc(F)cc3)c(O)c(=O)n2C)o1
inactive: Potency [1] | Potency [2] | Potency [3] | Potency [4] | Potency [5] | Potency [6] | Potency [7] | outcome [8] | outcome [17] | Potency [9] | Potency [11] | outcome [18] | outcome [12] | Potency [19] | outcome [15]

CC(=O)c1ccc(O)c(C(N)=O)c1
inactive: Potency [1] | Potency [2] | Potency [3] | Potency [4] | Potency [5] | Potency [6] | outcome [8] | outcome [16] | outcome [17] | Potency [9] | Potency [10] | Potency [11] | outcome [12] | Potency [20] | Potency [14] | outcome [15]

C[C@@H]1NC(=O)[C@@H](N)CNC(=O)[C@H](C2CCNC(N)=N2)NC(=O)/C(=C/NC(N)=O)NC(=O)[C@H](CNC(=O)C[C@@H](N)CCCN)NC1=O (stereo partly specified)
inactive: cytotoxicity [1] -1.91% [at 0.29 µM] | cytotoxicity increase [2] -3.78% [at 0.29 µM] | activity change, negative = cytotoxicity [3] -3.01% [at 0.29 µM] | cytotoxicity increase [4] 19.4% [at 0.29 µM] | cytotoxicity [5] -4.92% [at 0.29 µM] | cytotoxicity increase [6] -3.17% [at 0.29 µM] | cytotoxicity increase [7] 6.36% [at 0.29 µM] | activity change, negative = cytotoxic [8] 5.82% [at 0.29 µM] | activity change, negative = cytotoxicity [16] 0.653% [at 0.29 µM] | activity change, negative = cytotoxicity [17] 0.186% [at 0.29 µM] | cytotoxicity increase [11] -1.65% [at 0.29 µM] | activity change, negative = cytotoxicity [18] 6.75% [at 0.349 µM] | viability change, negative = cytotoxic [12] 2.87% [at 0.349 µM] | activity change, negative = inhibition [13] 11.8% [at 0.349 µM] | Potency [19] | activity change, negative = inhibition [14] -0.0991% [at 0.349 µM] | activity change, negative = cytotoxicity [15] -0.0427% [at 0.349 µM]

Nc1ccc(C(=O)NCC(=O)O)cc1
inactive: Potency [1] | Potency [2] | Potency [3] | Potency [4] | Potency [5] | Potency [6] | outcome [8] | outcome [16] | outcome [17] | Potency [9] | Potency [10] | outcome [18] | outcome [12] | outcome [13] | Potency [19] | Potency [14] | outcome [15]

O=S(=O)(O)CC(O)CCl (stereo unspecified)
inactive: Potency [2] | Potency [3] | Potency [4] | Potency [5] | Potency [6] | Potency [7] | outcome [8] | outcome [16] | outcome [17] | Potency [9] | Potency [10] | Potency [11] | outcome [18] | outcome [12] | outcome [13] | Potency [14] | outcome [15]

CC/C=C\CCCCCCCCCCOC(C)=O
inactive: Potency [1] | Potency [2] | Potency [3] | Potency [4] | Potency [5] | Potency [6] | outcome [8] | outcome [16] | outcome [17] | Potency [9] | outcome [18] | outcome [12] | outcome [13] | Potency [14] | outcome [15]

CC(C)(C)c1ccc(N)cc1
active: Potency [2] 61.7 µM | Potency [6] 61.7 µM
inactive: Potency [3] | Potency [4] | Potency [5] | Potency [7] | outcome [8] | outcome [16] | outcome [17] | Potency [9] | Potency [10] | Potency [11] | outcome [18] | outcome [12] | outcome [13] | Potency [14] | outcome [15]

CC(C)(C)C(=O)CC(=O)C(C)(C)C
inactive: Potency [2] | Potency [3] | Potency [4] | Potency [5] | Potency [6] | Potency [7] | outcome [8] | outcome [16] | outcome [17] | Potency [9] | Potency [10] | Potency [11] | outcome [18] | outcome [12] | outcome [13] | Potency [14] | outcome [15]

CC(C)CC(O)Cc1ccccc1 (stereo unspecified)
inactive: Potency [1] | Potency [2] | Potency [3] | Potency [4] | Potency [5] | Potency [6] | outcome [8] | outcome [16] | outcome [17] | Potency [10] | Potency [11] | outcome [18] | outcome [12] | Potency [20] | outcome [13] | Potency [14] | outcome [15]
